Measurements from PubChem BioAssay AID1159580 (chemical genetic matrix, 2015).
In all, about 5,500 compounds went through this assay and about 2,000 (36%) were called active. Roughly 18% stayed inconclusive and do not appear here. The list shows a part of the results. A number with no mark means an inactive call. Rule as the data show it: active = normalized growth mostly below about 0.91 (no sharp cut-off); inconclusive = no clear call, values can overlap the other calls; inactive = mostly above about 0.92.

Assay: chemical genetic growth profiling, strain panel (AID 1159580);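 also: tested at 20 µM; growth read once vehicle control cultures reached saturation at 30 °C; 1 = growth at the plate median or of vehicle wells; lower values mean less growth of the strain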
Details: growth OD

Which results are given for CCCc1nc2c(C)cc(-c3nc4ccccc4n3C)cc2n1Cc1ccc(-c2ccccc2C(=O)O)cc1?
normalized growth (S. cerevisiae deletion strains, locus YJR043C, strain POL32, active compounds read low): 0.991; normalized growth (S. cerevisiae deletion strains, locus YJR066W, strain TOR1, active compounds read low): 0.952; normalized growth (S. cerevisiae deletion strains, locus YKL068W, active compounds read low): 1.01; normalized growth (S. cerevisiae deletion strains, locus YKL085W, strain MDH1 (second series), active compounds read low): 1.08 [resistant] (active); normalized growth (S. cerevisiae deletion strains, locus YKL085W, strain MDH1, active compounds read low): 1.08 [resistant] (active); normalized growth (S. cerevisiae deletion strains, locus YKL160W, strain elf1, active compounds read low): 1.03; normalized growth (S. cerevisiae deletion strains, locus YKL190W, strain CNB1, active compounds read low): 1; normalized growth (S. cerevisiae deletion strains, locus YKR001C, strain vps1, active compounds read low): 1.02; normalized growth (S. cerevisiae deletion strains, locus YKR026C, strain gcn3, active compounds read low): 1.02; normalized growth (S. cerevisiae deletion strains, locus YKR091W, strain srl3, active compounds read low): 1.01; normalized growth (S. cerevisiae deletion strains, locus YLL001W, strain dnm1, active compounds read low): 1.01; normalized growth (S. cerevisiae deletion strains, locus YLL026W, active compounds read low): 1; normalized growth (S. cerevisiae deletion strains, locus YLL041C, strain sdh2, active compounds read low): 1.01; normalized growth (S. cerevisiae deletion strains, locus YLR027C, strain aat2, active compounds read low): 1; normalized growth (S. cerevisiae deletion strains, locus YLR039C, strain RIC1, active compounds read low): 0.975; normalized growth (S. cerevisiae deletion strains, locus YLR058C, strain SHM2, active compounds read low): 1; normalized growth (S. cerevisiae deletion strains, locus YLR102C, strain apc9, active compounds read low): 1; normalized growth (S. cerevisiae deletion strains, locus YLR113W, strain HOG1, active compounds read low): 1; normalized growth (S. cerevisiae deletion strains, locus YLR221C, strain rsa3, active compounds read low): 0.994; normalized growth (S. cerevisiae deletion strains, locus YLR258W, strain gsy2, active compounds read low): 1.01; normalized growth (S. cerevisiae deletion strains, locus YLR262C, strain YPT6 (second series), active compounds read low): 0.975; normalized growth (S. cerevisiae deletion strains, locus YLR262C, strain YPT6, active compounds read low): 0.998; normalized growth (S. cerevisiae deletion strains, locus YLR268W, strain sec22, active compounds read low): 1; normalized growth (S. cerevisiae deletion strains, locus YLR320W, strain mms22, active compounds read low): 0.983; normalized growth (S. cerevisiae deletion strains, locus YLR330W, strain CHS5, active compounds read low): 1; normalized growth (S. cerevisiae deletion strains, locus YLR342W, strain FKS1 (second series), active compounds read low): 1; normalized growth (S. cerevisiae deletion strains, locus YLR342W, strain FKS1, active compounds read low): 1; normalized growth (S. cerevisiae deletion strains, locus YLR357W, strain rsc2, active compounds read low): 1.03; normalized growth (S. cerevisiae deletion strains, locus YLR370C, strain arc18, active compounds read low): 1.01; normalized growth (S. cerevisiae deletion strains, locus YLR371W, strain rom2, active compounds read low): 1; normalized growth (S. cerevisiae deletion strains, locus YLR384C, strain iki3, active compounds read low): 1.03; normalized growth (S. cerevisiae deletion strains, locus YLR418C, strain cdc73, active compounds read low): 1; normalized growth (S. cerevisiae deletion strains, locus YML016C, strain PPZ1, active compounds read low): 0.997; normalized growth (S. cerevisiae deletion strains, locus YML032C, strain rad52, active compounds read low): 1; normalized growth (S. cerevisiae deletion strains, locus YML120C, strain ndi1, active compounds read low): 1; normalized growth (S. cerevisiae deletion strains, locus YML124C, strain tub3, active compounds read low): 0.998; normalized growth (S. cerevisiae deletion strains, locus YMR058W, strain fet3, active compounds read low): 1.01; normalized growth (S. cerevisiae deletion strains, locus YMR078C, strain ctf18, active compounds read low): 1.02; normalized growth (S. cerevisiae deletion strains, locus YMR125W, strain sto1, active compounds read low): 0.99; normalized growth (S. cerevisiae deletion strains, locus YMR129W, active compounds read low): 1.01; normalized growth (S. cerevisiae deletion strains, locus YMR205C, strain PFK2, active compounds read low): 1; normalized growth (S. cerevisiae deletion strains, locus YMR223W, strain ubp8, active compounds read low): 1.03; normalized growth (S. cerevisiae deletion strains, locus YMR231W, strain pep5, active compounds read low): 1.02; normalized growth (S. cerevisiae deletion strains, locus YMR263W, strain SAP30, active compounds read low): 0.994; normalized growth (S. cerevisiae deletion strains, locus YMR307W, strain GAS1, active compounds read low): 0.995; normalized growth (S. cerevisiae deletion strains, locus YNL067W, strain RPL9B, active compounds read low): 0.992; normalized growth (S. cerevisiae deletion strains, locus YNL071W, strain lat1, active compounds read low): 1.01; normalized growth (S. cerevisiae deletion strains, locus YNL128W, strain TEP1, active compounds read low): 1.01; normalized growth (S. cerevisiae deletion strains, locus YNL183C, strain NPR1, active compounds read low): 0.969; normalized growth (S. cerevisiae deletion strains, locus YNL209W, strain ssb2, active compounds read low): 1; normalized growth (S. cerevisiae deletion strains, locus YNL233W, strain BNI4, active compounds read low): 0.985; normalized growth (S. cerevisiae deletion strains, locus YNL248C, strain rpa49, active compounds read low): 1.02; normalized growth (S. cerevisiae deletion strains, locus YNL250W, strain rad50, active compounds read low): 1.03; normalized growth (S. cerevisiae deletion strains, locus YNL271C, strain bni1, active compounds read low): 1.02; normalized growth (S. cerevisiae deletion strains, locus YNL298W, strain CLA4, active compounds read low): 1.02; normalized growth (S. cerevisiae deletion strains, locus YNL307C, strain MCK1, active compounds read low): 1.01; normalized growth (S. cerevisiae deletion strains, locus YNL322C, strain KRE1 (second series), active compounds read low): 0.976; normalized growth (S. cerevisiae deletion strains, locus YNR049C, strain mso1, active compounds read low): 1.02; normalized growth (S. cerevisiae deletion strains, locus YNR052C, strain pop2, active compounds read low): 1.01; normalized growth (S. cerevisiae deletion strains, locus YOL006C, strain TOP1, active compounds read low): 0.995; normalized growth (S. cerevisiae deletion strains, locus YOL012C, strain htz1): 0.863; normalized growth (S. cerevisiae deletion strains, locus YOL147C, strain pex11, active compounds read low): 1.01; normalized growth (S. cerevisiae deletion strains, locus YOR001W, strain rrp6, active compounds read low): 0.99; normalized growth (S. cerevisiae deletion strains, locus YOR061W, strain CKA2, active compounds read low): 0.996; normalized growth (S. cerevisiae deletion strains, locus YOR069W, strain VPS5, active compounds read low): 1.01; normalized growth (S. cerevisiae deletion strains, locus YOR070C, strain gyp1, active compounds read low): 1.01; normalized growth (S. cerevisiae deletion strains, locus YOR080W, strain dia2, active compounds read low): 1.01; normalized growth (S. cerevisiae deletion strains, locus YOR083W, strain WHI5, active compounds read low): 1.01; normalized growth (S. cerevisiae deletion strains, locus YOR106W, strain vam3, active compounds read low): 1.03; normalized growth (S. cerevisiae deletion strains, locus YOR136W, strain idh2, active compounds read low): 1.01; normalized growth (S. cerevisiae deletion strains, locus YOR144C, strain elg1, active compounds read low): 1.01; normalized growth (S. cerevisiae deletion strains, locus YOR184W, strain ser1, active compounds read low): 0.999; normalized growth (S. cerevisiae deletion strains, locus YOR231W, strain MKK1, active compounds read low): 0.998; normalized growth (S. cerevisiae deletion strains, locus YOR265W, strain rbl2, active compounds read low): 1.01; normalized growth (S. cerevisiae deletion strains, locus YOR270C, strain vph1, active compounds read low): 0.954; normalized growth (S. cerevisiae deletion strains, locus YOR290C, strain snf2, active compounds read low): 1.01; normalized growth (S. cerevisiae deletion strains, locus YOR316C, strain cot1, active compounds read low): 0.999; normalized growth (S. cerevisiae deletion strains, locus YPL051W, strain arl3, active compounds read low): 1.01; normalized growth (S. cerevisiae deletion strains, locus YPL055C, strain LGE1, active compounds read low): 0.974; normalized growth (S. cerevisiae deletion strains, locus YPL078C, strain atp4, active compounds read low): 1.01; normalized growth (S. cerevisiae deletion strains, locus YPL106C, strain sse1, active compounds read low): 0.996; normalized growth (S. cerevisiae deletion strains, locus YPL240C, strain hsp82, active compounds read low): 1.01; normalized growth (S. cerevisiae deletion strains, locus YPL256C, strain CLN2, active compounds read low): 0.969; normalized growth (S. cerevisiae deletion strains, locus YPR119W, strain clb2, active compounds read low): 1; normalized growth (S. cerevisiae deletion strains, locus YPR141C, strain kar3, active compounds read low): 1.01; normalized growth (S. cerevisiae deletion strains, locus YPR163C, strain tif3, active compounds read low): 0.997; normalized growth (S. cerevisiae deletion strains, locus YPR167C, strain met16, active compounds read low): 1.01; normalized growth (S. cerevisiae deletion strains, strain wtn01, active compounds read low): 1.05; normalized growth (S. cerevisiae strains, strain wild type, active compounds read low): 1
